We go through one molecule from PubChem BioAssay AID504369 (National Center for Advancing Translational Sciences (NCATS), 2011).

Molecules are shown by their SMILES. Calls of active or inactive are those of the source. The rule behind the calls is not given here.

This test can be described thus: Counterscreen for Identifying a Potential Treatment of Ataxia-Telangiectasia: SAR for Probe. As to conditions: cell-free AlphaLISA pKAP1 detection artifact counterscreen; series mostly up to 154 µM. An excerpt:
NIH Chemical Genomics Center [NCGC] NIH Molecular Libraries Probe Centers Network [MLPCN] MLPCN Grant: MH089030-01 Assay Submitter (PI): Wei Zheng and Yosef Shiloh Ataxia-telangiectasia (A-T) is a devastating and progressive disease for which, there is no cure. Although A-T is a multisystem disease, it is stereotyped characterized by its neurological symptoms such as truncal ataxia, due to cerebellar cortical degeneration of the Purkinje and granule cells. Other symptoms of A-T are telangiectasias (dilated blood vessels), primary immunodeficiency, marked sensitivity to ionizing radiation (IR), chromosomal instability and predisposition to cancer. The underlying genetic cause of A-T is null mutations in the ATM (A-T mutated) gene. ATM is a nuclear serine/threonine kinase that functions as a master regulator of the cellular responses to double strand breaks (DSBs) in the DNA. Upon activation by DSBs, ATM phosphorylates a plethora of downstream targets, including KAP-1 on Ser82452. […] To screen for small molecules that will compensate for the loss of ATM in cells derived from A-T patients, we monitored KAP-1 phosphorylation as a readout for ATM-like activity using an AlphaLISA assay.
qHTS Assay Protocol: 1. […] Readout, EnVision, EnVision plate reader. […] EnVision protocol for 1536-well AlphaScreen read (30ms excitation, 100ms read), about 10 min/plate. […]
(In general: A counterscreen serves to expose hits that act by an unwanted route or on another target.)
In the case of `CC(=O)c1c(O)c(C)c(O)c(Cc2c(O)c3c(c(C(=O)/C=C/c4ccccc4)c2O)OC(C)(C)C=C3)c1O`, the molecule was classed as inactive.
